Experimental data taken from PubChem BioAssay (NCATS).
Records with an inconclusive call do not appear. Calls of active or inactive are those of the source. Unless noted, the call rests on the fitted dose curve; in most records, active means well fitted curve in the direction sought with a large enough effect; inconclusive means small, poorly fitted or top-dose-only effect, or another doubt; inactive means no such curve, though single readings can be large; an effect the other way counts as inactive or inconclusive.

Experiments:
[1] = target: Arylsulfatase A (Homo sapiens) (UniProt P15289); experiment: qHTS screen for enhancers of Arylsulfatase A (ASA1): LOPAC Validation Assay (AID 720538); further: 0% is about no effect
Method in brief: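 First, ASA-I179S fibroblasts from an MLD patient adhered for 6 hrs. Next, compounds were added for 48h. Then pNCS substrate (0.5mM final) with lysis buffer reacted 14h at room temperature before NaOH stop and fluorescence measurement.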

[2] = qHTS for Activators of Parkin Expression: LOPAC Validation Assay (NLuc Reporter) (AID 720572;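 further: 0% = DMSO and 100% = positive control compound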)
Method in brief: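 Cells harboring the Parkin-promoter coincidence reporter were treated for 24 h at seven concentrations. NLuc output was measured sequentially after the FLuc channel and scaled between DMSO and positive control values.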

[3] = target: T1, Hexokinase-4 (Homo sapiens) + Glucokinase regulatory protein (Homo sapiens) (UniProt P35557+Q14397); experiment: qHTS assay for inhibitors of recombinant human GCK-GKRP interaction: ADP-Glo assay (AID 743206);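 further: plate controls were DMSO plus enzyme for no effect and no enzyme for full effect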
Method in brief: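 Pin-transferred compounds meet a 15 nM GST-GCK/15 nM FLAG-GKRP/2 uM S6P mix (dispense concentrations). ATP is then added to 0.4 mM final with 5 mM glucose, and the reaction runs 60 min at room temperature. ADP is quantified luminescently.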

[4] = target: T1, Hexokinase-4 (Homo sapiens) + Glucokinase regulatory protein (Homo sapiens); experiment: qHTS assay for inhibitors of recombinant human GCK-GKRP interaction: HTRF assay (AID 743207);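 further: 0% = DMSO with GCK present and -100% = DMSO wells lacking GCK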
Method in brief: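 Steps: dispense GCK–GKRP complex (5 nM each, GST- and FLAG-tagged) with 2 uM S6P; pin in compounds; add XL665/Eu-cryptate-labelled antibodies; incubate 60 min at room temperature; read time-resolved FRET at 665 and 615 nm.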

[5] = Natriuretic polypeptide receptor (hNpr1) antagonism - Pilot counterscreen GloSensor control cell line (AID 1347045; calls by dose curve; further: potency means the concentration at half of the fitted maximal effect)
Method in brief: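 Cells were first seeded and incubated overnight at 37C, then loaded with 2% GloSensor substrate for 2 h. Compounds were added for 30 min at room temperature, followed by a baseline read, 50 uM SNP and a final read after 20 min.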

[6] = target: T2, Tyrosine-protein phosphatase non-receptor type substrate 1 (Homo sapiens) + Leukocyte surface antigen CD47 (Homo sapiens) (UniProt P78324+Q08722); experiment: CD47-SIRPalpha protein protein interaction - LANCE assay qHTS validation (AID 1347057; active means well fitted curve in the direction sought with a large enough effect in the signal ratio, with a control signal flat, not every such curve was filed as active; the % refers to the signal ratio; further: series mostly up to about 38 µM; 0% is about no effect)
Method in brief: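 Inhibition of soluble CD47/SIRPalpha ectodomain association by titrated compounds, measured as 665/615 nm time-resolved FRET ratio after sequential 30 min room-temperature incubations.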

[7] = target: T2, Tyrosine-protein phosphatase non-receptor type substrate 1 (Homo sapiens) + Leukocyte surface antigen CD47 (Homo sapiens); experiment: CD47-SIRPalpha protein protein interaction - HTRF assay qHTS validation (AID 1347058; active means well fitted curve in the direction sought with a large enough effect in the signal ratio, not every such curve was filed as active; the % refers to the signal ratio; further: series mostly up to about 38 µM; 0% is about no effect)
Method in brief: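 Soluble extracellular domains (6His-CD47, Avi-tag-biotinylated SIRPalpha) in PBS pH 7.4 with 0.05% IGEPAL CA-630. Compounds were preincubated 30 min at RT with CD47 and anti-His-Eu, then SIRPalpha and SAV-XL665 were added. TR-FRET 665/615 ratio.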

[8] = target: T2, Tyrosine-protein phosphatase non-receptor type substrate 1 (Homo sapiens) + Leukocyte surface antigen CD47 (Homo sapiens); experiment: CD47-SIRPalpha protein protein interaction - Alpha assay qHTS validation (AID 1347059);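 further: bead proximity luminescence from CD47 binding SIRPalpha after compound preincubation with SIRPalpha; on the % scale 0 is the no-effect control and ±100 the full control effect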
Method in brief: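 In PBS (pH 7.4) with 0.05% IGEPAL CA-630, compound is preincubated with biotin-Avi-SIRPalpha ectodomain before His-CD47 ectodomain and affinity beads are added. Light-protected room-temperature incubations; AlphaScreen readout.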

[9] = target: Parathyroid hormone/parathyroid hormone-related peptide receptor (Homo sapiens) (UniProt Q03431); experiment: qHTS for PTHR1 Agonists: Optimization Screen against the NCGC LOPAC library (AID 1347079);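 further: GloSensor cAMP luminescence in HEK-293 GP2 cells expressing human PTHR1 with IBMX; 0% is about no effect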
Method in brief: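 HEK-293 GP2 cells, PTHR1 + GloSensor cAMP; 3000 cells/well, o/n. Luciferin + IBMX 0.5mM each (stock), 1 hr 37C. Cpd titration, 1 hr 37C. Lum after 15 min RT. Ctrl M-PTH(1-15) top 10uM.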

[10] = target: Lysine-specific demethylase 5B (Homo sapiens) (UniProt Q9UGL1); experiment: Optimization screen for KDM5B Histone Demethylases FDH coupled qHTS against the LOPAC library (AID 1347166); further: 0% is about no effect
Method in brief: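 KDM5BDeltaAP (200nM final) in 50mM HEPES pH 7.5, 0.01% Tween-20 was preincubated with compound for 10 min at room temperature. A substrate mix of 12.5uM H3K4Me3, 25uM a-ketoglutarate, ascorbate, Fe2+, NAD+ and formaldehyde dehydrogenase was then added. NADH fluorescence (340/450 nm) was read initially and after 30 min.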

[11] = Validation qHTS assay for inhibitors of Activation Induced Cytidine Deaminase (AID): UDG Counterscreen signal (AID 1347427); further: 0% is about no effect
Method in brief: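 Fluorescence at 560 nm excitation, 665 nm emission reports UDG signal after 250 mM NaOH (2x) addition and 30 min. Enzymes (AID 1 uM, UDG 2 U/mL, at 4/3x) preincubated 10 min with compound, then 4 h with 4x 250 nM DJC20/DJC23 substrate at room temperature.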

[12] = target: Single-stranded DNA cytosine deaminase (Homo sapiens) (UniProt Q9GZX7); experiment: Validation qHTS assay for inhibitors of Activation Induced Cytidine Deaminase (AID): AID signal (AID 1347429); further: on the % scale 0 is the no-effect control and ±100 the full control effect
Method in brief: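 Steps: dispense AID with UDG; pin-transfer compound up to 114 uM final; add DJC20/DJC23 substrate and hold 4 hr at room temperature; add NaOH, hold 30 min; read FRET signal (540/590 nm).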

[13] = Primary qHTS for inhibitors of La Crosse Virus (LACV) - induced cell death in SH-SY5Y cells (AID 1508616);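 further: top concentration of the series differs between compounds; 0% = infected DMSO wells and 100% = uninfected DMSO wells; higher means more rescue of cells from virus-induced death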
Method in brief: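 SH-SY5Y, 6000 cells/well; cpd via pin tool in DMSO; LACV 0.01 MOI; 6 d 37C 5% CO2; ATPLite, 5 min RT; luminescence normalized to ±virus DMSO controls.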

[14] = target: Calcium and integrin-binding protein 1 (Homo sapiens) (UniProt Q99828); experiment: Validation qHTS for Identification of Calcium Integrin Binding protein 1 (CIB1) Competitor (AID 1508618); further: on the % scale 0 is the no-effect control and ±100 the full control effect
Method in brief: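 In this qHTS validation, the LOPAC set (up to 114 uM) was tested for blocking CIB1 binding to a fluorescein-tagged alphaIIb peptide, with FP detection at 480/540 nm.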

[15] = Counterscreen qHTS for small molecule stabilizers of the endoplasmic reticulum resident proteome: GLuc-NoTag assay (AID 1508627);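 further: series mostly up to about 76 µM; 0% = thapsigargin alone and -100% = DMSO vehicle control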
Method in brief: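 Secreted GLuc lacking the SERCaMP modification is measured in SH-SY5Y cells exposed to compound for 19 h and then to thapsigargin (100 nM, 4 h) to deplete ER calcium; hits retested at 11 concentrations, up to 76.6 uM.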

[16] = Cell Viability qHTS for small molecule stabilizers of the endoplasmic reticulum resident proteome (AID 1508629); conditions: cell viability counter-screen, 100 nM thapsigargin for final 4 h;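 further: human SH-SY5Y neuroblastoma cells carrying the GLuc-SERCaMP reporter; compound exposure about 46 h in total before the viability read; on the % scale 0 is the no-effect control and ±100 the full control effect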
Papain (Carica papaya) = Papain (Carica papaya) (UniProt P00784); experiment: Primary qHTS assay for inhibitors of the protease papain (AID 1645873)
[17] = target: Metallo-beta-lactamase type 2 (Klebsiella pneumoniae) (UniProt C7C422); experiment: qHTS to identify inhibitors of the New Delhi Metallo-beta-lactamase (NDM): assay validation screen against the NCATS LOPAC Collection (AID 1794843)
Method in brief: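 Nitrocefin hydrolysis (50 uM substrate stock) by NDM-1, 2 nM final, was followed by 485 nm absorbance after compound preincubation; buffer was 50 mM HEPES pH 7.0, 1 uM ZnSO4, 0.01% Tween20.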

[18] = target: Glutathione peroxidase 1 (Homo sapiens) (UniProt P07203); experiment: Primary qHTS Assay for Inhibitors of Recombinant Selenoprotein Glutathione Peroxidase 1 (GPX1) (AID 1845191); further: on the % scale 0 is the no-effect control and ±100 the full control effect; nearly all actives have a fitted effect of over 65% in size
Method in brief: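 GPX1 10 nM, GR 100 nM, GSH 1 mM, NADPH 0.5 mM, CHP 0.5 mM (final). 30-min cpd preincubation, RT. Ex340/Em450 read t=0, t=15 min.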

[19] = target: Phospholipid hydroperoxide glutathione peroxidase GPX4 (Homo sapiens) (UniProt P36969); experiment: Primary qHTS Assay for Inhibitors of Recombinant Selenoprotein Glutathione Peroxidase 4 (GPX4) (AID 1845192); conditions: outcome: dose series up to 50 µM unless noted; further: series mostly up to about 50 µM; on the % scale 0 is the no-effect control and ±100 the full control effect; nearly all actives have a fitted effect of over 65% in size
Method in brief: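 qHTS, GR-coupled: GPX4 200 nM + cpd 30 min RT → GSH 1 mM, NADPH 0.5 mM, GR 100 nM → CHP 0.5 mM start; fluor 340/450 at t0 and t15 min; no-enzyme wells as control.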

T2 sequence (P78324 whole entry, looked up, the tested form may be a part): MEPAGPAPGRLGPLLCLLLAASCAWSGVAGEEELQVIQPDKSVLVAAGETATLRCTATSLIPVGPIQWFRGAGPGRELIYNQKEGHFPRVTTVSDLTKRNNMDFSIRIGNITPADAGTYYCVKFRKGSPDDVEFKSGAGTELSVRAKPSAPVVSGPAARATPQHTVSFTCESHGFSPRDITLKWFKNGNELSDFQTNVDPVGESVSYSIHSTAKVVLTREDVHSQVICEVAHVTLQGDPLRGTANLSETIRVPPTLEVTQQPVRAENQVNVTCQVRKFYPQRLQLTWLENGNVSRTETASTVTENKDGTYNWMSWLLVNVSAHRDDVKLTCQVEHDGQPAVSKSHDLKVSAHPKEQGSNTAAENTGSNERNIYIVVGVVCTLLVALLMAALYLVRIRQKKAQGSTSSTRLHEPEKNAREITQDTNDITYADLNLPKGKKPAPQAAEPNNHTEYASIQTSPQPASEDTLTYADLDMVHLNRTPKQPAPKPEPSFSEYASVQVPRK
T2 sequence (Q08722 whole entry, looked up, the tested form may be a part): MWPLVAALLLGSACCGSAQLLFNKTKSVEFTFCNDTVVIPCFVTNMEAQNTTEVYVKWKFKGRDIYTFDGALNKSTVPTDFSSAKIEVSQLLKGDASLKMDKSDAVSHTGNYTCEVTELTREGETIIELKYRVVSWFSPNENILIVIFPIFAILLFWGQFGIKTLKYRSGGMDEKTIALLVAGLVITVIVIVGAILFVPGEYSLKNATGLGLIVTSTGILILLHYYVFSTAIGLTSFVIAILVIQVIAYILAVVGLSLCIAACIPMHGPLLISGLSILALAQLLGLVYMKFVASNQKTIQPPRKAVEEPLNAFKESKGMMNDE
T1 sequence (P35557 whole entry, looked up): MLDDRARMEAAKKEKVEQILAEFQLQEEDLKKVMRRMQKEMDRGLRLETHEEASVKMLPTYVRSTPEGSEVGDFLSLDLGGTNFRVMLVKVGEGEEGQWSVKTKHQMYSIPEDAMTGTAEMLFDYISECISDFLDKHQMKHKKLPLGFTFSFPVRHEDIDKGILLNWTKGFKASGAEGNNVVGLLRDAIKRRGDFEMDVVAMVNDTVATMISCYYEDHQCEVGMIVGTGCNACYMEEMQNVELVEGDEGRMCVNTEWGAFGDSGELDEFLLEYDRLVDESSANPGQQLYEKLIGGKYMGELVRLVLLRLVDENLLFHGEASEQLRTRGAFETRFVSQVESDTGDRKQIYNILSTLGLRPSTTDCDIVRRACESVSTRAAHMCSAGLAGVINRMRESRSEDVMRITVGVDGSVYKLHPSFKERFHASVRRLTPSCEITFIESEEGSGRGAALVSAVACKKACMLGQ
T1 sequence (Q14397 whole entry, looked up): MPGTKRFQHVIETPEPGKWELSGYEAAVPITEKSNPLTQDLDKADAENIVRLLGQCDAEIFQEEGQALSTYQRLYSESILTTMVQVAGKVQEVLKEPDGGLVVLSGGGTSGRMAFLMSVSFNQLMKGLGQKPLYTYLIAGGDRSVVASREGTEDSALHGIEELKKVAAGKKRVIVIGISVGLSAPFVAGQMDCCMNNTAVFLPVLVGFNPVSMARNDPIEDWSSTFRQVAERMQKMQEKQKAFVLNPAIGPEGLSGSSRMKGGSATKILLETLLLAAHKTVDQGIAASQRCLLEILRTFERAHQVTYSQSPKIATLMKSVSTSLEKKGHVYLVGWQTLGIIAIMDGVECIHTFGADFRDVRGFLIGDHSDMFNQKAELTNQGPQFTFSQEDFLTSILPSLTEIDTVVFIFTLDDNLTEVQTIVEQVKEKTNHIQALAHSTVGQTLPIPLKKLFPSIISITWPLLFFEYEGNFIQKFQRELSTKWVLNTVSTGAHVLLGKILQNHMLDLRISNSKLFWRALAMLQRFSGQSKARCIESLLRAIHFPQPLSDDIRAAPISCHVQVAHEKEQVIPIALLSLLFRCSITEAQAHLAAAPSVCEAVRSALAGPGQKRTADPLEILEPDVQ
Chain of Papain (Carica papaya) (P00784 whole entry, looked up): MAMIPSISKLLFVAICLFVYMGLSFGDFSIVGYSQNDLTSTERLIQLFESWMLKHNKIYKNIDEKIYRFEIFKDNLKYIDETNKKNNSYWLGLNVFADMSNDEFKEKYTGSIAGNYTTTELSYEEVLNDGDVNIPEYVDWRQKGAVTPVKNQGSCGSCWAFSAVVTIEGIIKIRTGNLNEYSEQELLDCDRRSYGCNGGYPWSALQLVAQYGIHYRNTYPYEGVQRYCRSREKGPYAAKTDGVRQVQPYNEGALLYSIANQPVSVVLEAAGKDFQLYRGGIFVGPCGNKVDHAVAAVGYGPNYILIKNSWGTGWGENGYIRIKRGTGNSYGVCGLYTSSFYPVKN
Chain of Calcium and integrin-binding protein 1 (Homo sapiens) (Q99828 whole entry, looked up): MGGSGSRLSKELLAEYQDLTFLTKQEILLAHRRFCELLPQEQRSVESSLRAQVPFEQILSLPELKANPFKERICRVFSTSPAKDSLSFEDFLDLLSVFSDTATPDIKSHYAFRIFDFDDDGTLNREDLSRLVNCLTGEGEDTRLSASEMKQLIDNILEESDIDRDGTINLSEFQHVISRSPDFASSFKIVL
Chain of Metallo-beta-lactamase type 2 (Klebsiella pneumoniae) (C7C422 whole entry, looked up): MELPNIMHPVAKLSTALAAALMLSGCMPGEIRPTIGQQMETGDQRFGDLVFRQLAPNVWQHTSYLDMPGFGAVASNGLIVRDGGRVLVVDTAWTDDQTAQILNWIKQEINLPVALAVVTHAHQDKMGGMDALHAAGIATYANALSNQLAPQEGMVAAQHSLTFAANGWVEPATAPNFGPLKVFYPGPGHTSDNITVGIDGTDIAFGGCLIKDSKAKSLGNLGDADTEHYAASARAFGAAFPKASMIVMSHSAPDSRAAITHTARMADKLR
Chain of Arylsulfatase A (Homo sapiens) (P15289 whole entry, looked up): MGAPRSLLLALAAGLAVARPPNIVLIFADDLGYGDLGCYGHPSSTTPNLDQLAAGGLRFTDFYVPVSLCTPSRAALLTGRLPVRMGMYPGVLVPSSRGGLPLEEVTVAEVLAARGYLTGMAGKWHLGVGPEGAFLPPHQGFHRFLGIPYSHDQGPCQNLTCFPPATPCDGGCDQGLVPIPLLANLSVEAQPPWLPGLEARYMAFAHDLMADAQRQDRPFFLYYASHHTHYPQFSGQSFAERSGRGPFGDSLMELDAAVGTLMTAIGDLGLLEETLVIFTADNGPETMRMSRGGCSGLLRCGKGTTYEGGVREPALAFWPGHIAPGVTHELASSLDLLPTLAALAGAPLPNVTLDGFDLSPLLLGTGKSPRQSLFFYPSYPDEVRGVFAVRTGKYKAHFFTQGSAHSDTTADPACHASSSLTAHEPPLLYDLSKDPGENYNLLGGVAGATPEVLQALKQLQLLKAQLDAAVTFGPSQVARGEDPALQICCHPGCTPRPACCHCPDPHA
Chain of Phospholipid hydroperoxide glutathione peroxidase GPX4 (Homo sapiens) (P36969 whole entry, looked up): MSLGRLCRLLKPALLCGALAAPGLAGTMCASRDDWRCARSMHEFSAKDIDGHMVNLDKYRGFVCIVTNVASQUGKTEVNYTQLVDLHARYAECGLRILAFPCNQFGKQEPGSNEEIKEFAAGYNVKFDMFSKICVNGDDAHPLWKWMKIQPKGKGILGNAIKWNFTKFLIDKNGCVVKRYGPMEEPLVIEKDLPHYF
Chain of Glutathione peroxidase 1 (Homo sapiens) (P07203 whole entry, looked up): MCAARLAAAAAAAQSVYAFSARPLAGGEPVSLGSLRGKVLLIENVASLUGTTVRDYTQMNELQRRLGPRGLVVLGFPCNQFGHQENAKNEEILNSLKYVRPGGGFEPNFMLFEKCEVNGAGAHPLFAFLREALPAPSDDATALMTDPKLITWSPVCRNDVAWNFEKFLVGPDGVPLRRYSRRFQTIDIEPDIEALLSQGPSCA
Chain of Parathyroid hormone/parathyroid hormone-related peptide receptor (Homo sapiens) (Q03431 whole entry, looked up): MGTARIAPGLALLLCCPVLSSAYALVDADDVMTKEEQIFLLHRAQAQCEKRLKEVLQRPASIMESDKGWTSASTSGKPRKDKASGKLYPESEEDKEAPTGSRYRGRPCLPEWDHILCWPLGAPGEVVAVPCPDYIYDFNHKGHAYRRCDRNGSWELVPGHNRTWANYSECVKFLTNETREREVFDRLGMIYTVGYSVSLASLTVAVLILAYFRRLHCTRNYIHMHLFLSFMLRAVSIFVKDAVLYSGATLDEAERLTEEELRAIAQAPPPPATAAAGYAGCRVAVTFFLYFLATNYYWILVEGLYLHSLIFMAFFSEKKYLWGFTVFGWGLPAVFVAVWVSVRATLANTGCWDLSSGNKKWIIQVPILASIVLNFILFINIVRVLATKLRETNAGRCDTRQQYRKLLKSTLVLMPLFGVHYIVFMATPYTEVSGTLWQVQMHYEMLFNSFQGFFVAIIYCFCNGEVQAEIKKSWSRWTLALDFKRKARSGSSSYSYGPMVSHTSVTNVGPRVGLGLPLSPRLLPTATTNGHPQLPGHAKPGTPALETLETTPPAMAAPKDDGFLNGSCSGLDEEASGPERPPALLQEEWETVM
Chain of Single-stranded DNA cytosine deaminase (Homo sapiens) (Q9GZX7 whole entry, looked up): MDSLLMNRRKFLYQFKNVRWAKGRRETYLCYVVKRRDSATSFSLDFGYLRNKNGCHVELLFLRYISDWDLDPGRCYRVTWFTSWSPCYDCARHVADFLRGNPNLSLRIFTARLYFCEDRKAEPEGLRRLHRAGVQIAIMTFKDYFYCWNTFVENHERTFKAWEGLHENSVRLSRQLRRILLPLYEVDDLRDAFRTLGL

S=C(Nc1ccccc1)Nc1nccs1
active: Potency [5] 13.1 µM
inactive: Potency [1] | outcome [2] | outcome [3] | outcome [4] | outcome [6] | outcome [7] | Potency [8] | outcome [9] | outcome [10] | outcome [11] | Potency [12] | outcome [13] | outcome [14] | Potency [15] | max response [16] -3.94% | Potency (Papain (Carica papaya)) | Potency [17] | Potency [18] | Potency [19]
